Rows were chosen to be rich in hits. Some 2.4% of all compounds tested hit in one or more screens of this group.
D2 ag-1 = Beta-Arrestin HTS for Positive Allosteric Modulators of the Human D2 Dopamine Receptor: Agonists | AID 624465, 2012 | actives 0.084% (n = 360,000) | activation, % (no concentration beside the values) | D(2) dopamine receptor (Homo sapiens), P14416 | DiscoveRx PathHunter D2 beta-arrestin, luminescence, 90 min; 100% = 57 uM dopamine signal; in the data active = activation above about 40%
Target sequence (P14416 whole entry, looked up): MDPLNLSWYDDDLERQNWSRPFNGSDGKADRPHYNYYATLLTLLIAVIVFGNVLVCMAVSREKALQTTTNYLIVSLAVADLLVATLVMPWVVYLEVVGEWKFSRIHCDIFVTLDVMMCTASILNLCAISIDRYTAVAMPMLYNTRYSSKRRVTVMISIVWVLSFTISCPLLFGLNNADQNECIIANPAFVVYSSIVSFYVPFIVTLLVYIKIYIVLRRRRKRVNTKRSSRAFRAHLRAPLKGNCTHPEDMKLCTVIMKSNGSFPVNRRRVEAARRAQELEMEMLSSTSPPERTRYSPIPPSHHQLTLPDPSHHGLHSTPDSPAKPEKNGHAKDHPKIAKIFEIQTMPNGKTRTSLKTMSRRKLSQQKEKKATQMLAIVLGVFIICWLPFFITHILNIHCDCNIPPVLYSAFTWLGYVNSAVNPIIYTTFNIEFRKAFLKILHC
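DiscoveRx PathHunter D2 beta-arrestin cells (2,100/well) attached overnight, then compound-stimulated 90 min at 37 C in HBSS/10 mM HEPES/0.1% Tween-20 buffer; beta-galactosidase complementation read by luminescence after 1 h at ambient temperature. Dopamine 57 uM final (EC100) as control.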
D2 ag-2 = HTS Assay for Allosteric Agonists of the Human D2 Dopamine Receptor: Primary Screen for Agonists | D(2) dopamine receptor (Homo sapiens), P14416 | HEK293 T-REx D2 cells, calcium flux agonist mode | activation, % at 2 µM | actives 0.53% (n = 340,000) | AID 485358, 2010;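 active = activation over 3 SD above normal in the single-dose calcium agonist read, cut at about 30% in these data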; note: 0% is about no effect
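Calcium-flux readout, 1 cycle/sec over 180 s following compound pin transfer, in inducible HEK293 Trex D2 cells (force-coupled); dopamine controls included. Positive calcium responses during this window marked compounds as potential agonists.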
D2 PAM-1 = HTS Assay for Positive Allosteric Modulators of the Human D2 Dopamine Receptor: Primary Screen for Potentiators; HEK293 T-REx D2, calcium flux, EC20 dopamine potentiation; potentiation, % at 10 µM; D(2) dopamine receptor (Homo sapiens), P14416; actives 0.34% (n = 340,000);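 active = potentiation over 3 SD above the plate norm, cut at about 30% in these data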; note: 0% is about no effect
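Potentiation of an EC20 dopamine calcium response is measured in a force-coupled, tetracycline-inducible Hek293 Trex D2 line. Compound-only kinetic reads over 180 s flag agonists before dopamine addition.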
D2 antag = HTS Assay for Allosteric Antagonists of the Human D2 Dopamine Receptor: Primary Screen for Antagonists; D(2) dopamine receptor (Homo sapiens), P14416; HEK293 TREx D2 cells, calcium flux, dopamine EC80; inhibition, % at 10 µM; actives 2% (n = 340,000); AID 485344, 2010; in the data active = inhibition above about 30%; inactive = below that, where a call was filed; note: 0% is about no effect
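Calcium mobilization kinetics were recorded at 1 s intervals in tetracycline-induced HEK293 T-REx D2 cells, first for 180 s after compound addition and then 180 s after EC80 dopamine.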
D2 PAM-2 = Beta-Arrestin HTS for Positive Allosteric Modulators of the Human D2 Dopamine Receptor: Potentiators. DiscoveRx D2 beta-arrestin cells, luminescence, 90 min; 100% = 57 uM dopamine signal. potentiation, % (test concentration not listed). actives 0.23% (n = 360,000). AID 624464, 2012; in the data active = potentiation above about 50%
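D2 cells co-treated with compound plus 50 nM dopamine (EC20) for 90 min at 37 deg C to detect potentiation. Beta-arrestin recruitment was read as enzyme-fragment luminescence after 1 h at ambient temperature. Full response was set by 57 uM dopamine.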
Active calls of the source: *.

Results for COc1cc(OC)c(NC(=O)c2noc3c2CSc2ccccc2-3)cc1Cl ?
D2 ag-2: 3; D2 PAM-1: 5

How did O=C(/C=C/c1cccc([N+](=O)[O-])c1)OC1CCCCC1=O (stereo not given) do in these assays?
D2 ag-1: -5; D2 ag-2: 2; D2 PAM-1: 1; D2 antag: 31*; D2 PAM-2: -4

How did CC1(C)CC(N(Cc2cccs2)C(=O)c2ccco2)CCO1 (stereo not given) do in these assays?
D2 ag-1: 0; D2 ag-2: 1; D2 PAM-1: 33*; D2 antag: -7; D2 PAM-2: 8

What do the screens show for `COc1ccc(Cn2cc(C(=O)c3ccc(C)c(C)c3)c(=O)c3ccccc32)cc1`?
D2 ag-2: 0; D2 PAM-1: 8

Results for Nc1c2c(nc3sc4c(c13)CCCC4)-c1ccccc1CC2 ?
D2 ag-1: 2; D2 ag-2: 1; D2 PAM-1: 3; D2 antag: -4; D2 PAM-2: -5

Results for COc1cccc(NC(=O)CN(c2cccc(OC)c2)S(C)(=O)=O)c1 ?
D2 ag-1: -4; D2 ag-2: 1; D2 PAM-1: -7; D2 antag: 38*; D2 PAM-2: 1

How did COc1ccc(-c2nc3sc(CCNC(=O)C(=O)Nc4ccc(C)c(F)c4)c(C)n3n2)cc1 do in these assays?
D2 ag-2: 1; D2 PAM-1: 0

What do the screens show for `COc1ccc(CNC(=O)C2CCN(C(=O)N3CCOc4ccc(Cl)cc43)CC2)cc1`?
D2 ag-2: 0; D2 PAM-1: 8

Results for COc1ccc(NC(=O)c2cc(S(=O)(=O)N3CCOCC3)cn2C)c(OC)c1 ?
D2 ag-1: 2; D2 ag-2: 1; D2 PAM-1: -7; D2 antag: 41*; D2 PAM-2: -2

Results for Cc1ccc(S(=O)(=O)Nc2c(O)ccc3ccccc23)cc1 ?
D2 ag-1: 56*; D2 PAM-2: 8

How did O=C(Nc1ccc(Cl)cc1)c1ccc2ncsc2c1 do in these assays?
D2 ag-1: inconclusive; D2 ag-2: 0; D2 PAM-1: -20; D2 antag: 40*; D2 PAM-2: -5

What do the screens show for `O=C1c2cccc3c(O)ccc(c23)C(=O)N1Cc1ccccc1`?
D2 ag-1: 8; D2 ag-2: 101*; D2 PAM-1: -19; D2 antag: 34*; D2 PAM-2: 17

How did COc1ccccc1N1CCN(Cc2nc(-c3ccc(F)cc3)oc2C)CC1 do in these assays?
D2 ag-1: -4; D2 ag-2: 2; D2 PAM-1: -30; D2 antag: 80*; D2 PAM-2: -14

How did O=c1c2c([N+](=O)[O-])cc([N+](=O)[O-])cc2sn1-c1ccc(Br)cc1 do in these assays?
D2 ag-1: 11; D2 ag-2: 1; D2 PAM-1: -2; D2 antag: 7; D2 PAM-2: 61*

What do the screens show for `Cc1ccc(Nc2c(-c3ccc(C)o3)nc3ncccn23)cc1`?
D2 ag-1: 8; D2 ag-2: 1; D2 PAM-1: 13; D2 antag: -7; D2 PAM-2: 5

Results for CCOC(=O)C1=NN(c2ccccc2)C(=O)/C1=C\c1ccc(N(C)C)cc1 ?
D2 ag-1: -3; D2 ag-2: 0; D2 PAM-1: -8; D2 antag: 32*; D2 PAM-2: -11

How did O=C(Nc1c2c(nn1-c1ccccc1)CS(=O)(=O)C2)c1ccccc1C(F)(F)F do in these assays?
D2 ag-1: -4; D2 ag-2: 0; D2 PAM-1: 7; D2 antag: -5; D2 PAM-2: -6
